Test results from PubChem BioAssay.
The source made the active and inactive calls.

Columns and labels:
[1] = binders of probe aFSTL3 on microarray, primary screen, stem cell growth factor project, biochemical, small-molecule microarray, fluorescence 635/667 (AID 1064); conditions: higher = more signal;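 further: measures binding of the biotinylated anti-FSTL3 antibody to printed compounds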
[2] = binders from COS7 lysate, DM2A8 probe, primary screen, torsin A project, cell lysate, small-molecule microarray, fluorescence 635/667 (AID 1065); conditions: higher = more signal, COS7 lysate expressing mutant human TOR1A
[3] = binders of probe aFGF2 on microarray, primary screen, stem cell growth factor project, biochemical, small-molecule microarray, fluorescence 635/667 (AID 1067); conditions: higher = more signal;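 further: measures binding of biotinylated aFGF2 protein to printed compounds on slides; z-score merges feature fluorescence and signal-to-noise across triplicate slides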
[4] = binders of probe aFGF10 on microarray, primary screen, stem cell growth factor project, biochemical, small-molecule microarray, fluorescence 635/667 (AID 1071); conditions: higher = more signal;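 further: score merges 667 nm spot intensity and signal to noise from triplicate slides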
[5] = target: Neurogenic locus notch homolog protein 2 (Homo sapiens) (UniProt Q04721); experiment: Notch2 binders on small-molecule microarrays, primary screen, biochemical, small-molecule microarray, 635 nm fluorescence, stem cell growth factors (AID 1073); conditions: Notch2 binding, higher = more signal
[6] = target: Pro-neuregulin-1, membrane-bound isoform (Homo sapiens) (UniProt Q02297); experiment: NRG1 binders on small-molecule microarrays, primary screen, psychiatric disease protein project, biochemical, small-molecule microarray, fluorescence 635/667 (AID 1075); conditions: NRG1 binding, 635 nm fluorescence, higher = more signal;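 further: score combines 667 nm spot fluorescence with signal to noise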
Chain of Pro-neuregulin-1, membrane-bound isoform (Homo sapiens) (Q02297 whole entry, looked up, the tested form may be a part, canonical isoform): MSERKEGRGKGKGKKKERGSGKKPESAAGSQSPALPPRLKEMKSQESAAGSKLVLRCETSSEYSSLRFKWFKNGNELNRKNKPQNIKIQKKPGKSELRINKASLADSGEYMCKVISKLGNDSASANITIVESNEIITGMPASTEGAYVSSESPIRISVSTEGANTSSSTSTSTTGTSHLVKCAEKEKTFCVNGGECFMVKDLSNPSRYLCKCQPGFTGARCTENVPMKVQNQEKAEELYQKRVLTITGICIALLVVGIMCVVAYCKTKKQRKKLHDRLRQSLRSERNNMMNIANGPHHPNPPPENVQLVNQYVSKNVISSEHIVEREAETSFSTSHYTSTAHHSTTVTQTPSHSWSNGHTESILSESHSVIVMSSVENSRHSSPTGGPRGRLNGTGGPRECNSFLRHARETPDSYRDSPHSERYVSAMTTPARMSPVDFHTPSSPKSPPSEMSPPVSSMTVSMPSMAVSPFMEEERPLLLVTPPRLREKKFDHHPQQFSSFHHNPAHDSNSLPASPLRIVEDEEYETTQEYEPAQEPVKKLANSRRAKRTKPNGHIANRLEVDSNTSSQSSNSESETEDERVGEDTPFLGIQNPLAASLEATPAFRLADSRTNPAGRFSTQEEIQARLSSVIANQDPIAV

[7] = tested on: Neuregulin-1 EGF-like domain; experiment: binders of neuregulin-1 EGF-like domain, primary screen, biochemical, small-molecule microarray, 635 nm fluorescence (AID 1081); conditions: small-molecule microarray binding, higher = more signal;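 further: binding of the protein to compounds printed on small-molecule microarray slides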
[8] = FRG1 promoter luciferase signal modulators, primary screen, FRG1 inhibition for FSHD, cell-based, C2C12 myotubes, firefly/Renilla luciferase, luminescence (AID 1084); conditions: higher = more signal, called active from +8 up or from −8 down
[9] = binders of probe aFST on microarray, primary screen, stem cell growth factor project, biochemical, small-molecule microarray, fluorescence 635/667 (AID 1086); conditions: higher = more signal;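 further: score merges 667 nm fluorescence with signal-to-noise of each printed compound spot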
[10] = binders of probe aHhip on microarray, primary screen, stem cell growth factor project, biochemical, small-molecule microarray, fluorescence 635/667 (AID 1087); conditions: higher = more signal;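 further: score merges spot fluorescence at 667nm with spot signal to noise ratio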
[11] = tested on: PRMT1 (protein arginine N-methyltransferase 1); experiment: PRMT1 binders on small-molecule microarrays, primary screen, biochemical, small-molecule microarray, 635 nm fluorescence (AID 1088); conditions: small-molecule microarray binding, higher = more signal;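 further: binding of Prmt1 protein to compounds spotted on small-molecule microarray slides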
[12] = yeast growth modulation, basal conditions, primary screen, YJM789 clinical isolate, OD600, 24 h (AID 1089);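 further: growth of clinical yeast isolate S. cerevisiae YJM 789 seeded 1000 cells per well; test concentration not given here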; conditions: S. cerevisiae YJM789 growth, higher = more signal, called active from +8 up or from −8 down
[13] = fission yeast growth modulation, primary screen, strain 972, OD600, 24 h, no modulator (AID 1090);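 further: basal condition with compound alone and no growth modifier present; test concentration not given here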; conditions: S. pombe 972 growth, higher = more signal, called active from +8 up or from −8 down
[14] = S. cerevisiae growth modulation with rapamycin, primary screen, strain BY4716, OD600, 96 h (AID 1091); conditions: higher = more signal, called active from +8 up or from −8 down; further: test concentration not given here
[15] = target: Torsin-1A-interacting protein 2 (Homo sapiens) (UniProt Q8NFQ8); experiment: LULL1 binders on small-molecule microarray, primary screen, cell lysate, human LULL1 lysate, 635/667 nm fluorescence (AID 1092); conditions: hLULL1 lysate binding, 635 nm fluorescence, higher = more signal;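 further: probe is lysate of COS7 cells overexpressing human LULL1; score merges per-feature 667 nm fluorescence with signal-to-noise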
Chain of Torsin-1A-interacting protein 2 (Homo sapiens) (Q8NFQ8 whole entry, looked up): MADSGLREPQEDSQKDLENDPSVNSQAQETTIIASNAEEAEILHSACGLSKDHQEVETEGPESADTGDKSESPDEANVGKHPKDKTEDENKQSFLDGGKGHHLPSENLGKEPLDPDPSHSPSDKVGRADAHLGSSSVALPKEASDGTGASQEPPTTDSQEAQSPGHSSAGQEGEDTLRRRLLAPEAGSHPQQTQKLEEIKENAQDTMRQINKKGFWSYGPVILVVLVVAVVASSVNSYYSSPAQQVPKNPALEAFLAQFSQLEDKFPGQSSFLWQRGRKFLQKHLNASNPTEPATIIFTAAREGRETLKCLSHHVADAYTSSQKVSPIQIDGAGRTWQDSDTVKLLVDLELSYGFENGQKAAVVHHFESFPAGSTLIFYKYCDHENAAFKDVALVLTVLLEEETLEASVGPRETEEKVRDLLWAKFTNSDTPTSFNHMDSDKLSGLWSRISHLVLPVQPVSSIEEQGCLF

[16] = E. coli growth modulation, two-sided OD650, primary screen, E. coli filamentation project, strain DRC41, 24 h (AID 1093); conditions: OD650, 24 h, higher = more signal, called active from +8 up or from −8 down;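 further: MC1000 strain lacking acrAB efflux and sulA so SOS filamentation is blocked; test concentration not given here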
[17] = small-molecule microarray binders of probe aLefty2, primary screen, biochemical, biotinylated probe, 635/667 nm fluorescence (AID 1094); conditions: higher = more signal;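 further: score merges spot fluorescence near 667 nm with spot signal-to-noise ratio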
[18] = tested on: Noggin (protein binding on small-molecule microarray); experiment: Noggin binders on small-molecule microarray, primary screen, biochemical, 635/667 nm fluorescence (AID 1095); conditions: 635 nm fluorescence, higher = more signal;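 further: score merges 667 nm feature fluorescence with signal to noise over triplicate slides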
[19] = target: Neurogenic locus notch homolog protein 3 (Homo sapiens) (UniProt Q9UM47); experiment: NOTCH3 binders on small-molecule microarray, primary screen, biochemical, 635/667 nm fluorescence (AID 1096); conditions: NOTCH3 binding, 635 nm fluorescence, higher = more signal
Chain of Neurogenic locus notch homolog protein 3 (Homo sapiens) (Q9UM47 whole entry, looked up): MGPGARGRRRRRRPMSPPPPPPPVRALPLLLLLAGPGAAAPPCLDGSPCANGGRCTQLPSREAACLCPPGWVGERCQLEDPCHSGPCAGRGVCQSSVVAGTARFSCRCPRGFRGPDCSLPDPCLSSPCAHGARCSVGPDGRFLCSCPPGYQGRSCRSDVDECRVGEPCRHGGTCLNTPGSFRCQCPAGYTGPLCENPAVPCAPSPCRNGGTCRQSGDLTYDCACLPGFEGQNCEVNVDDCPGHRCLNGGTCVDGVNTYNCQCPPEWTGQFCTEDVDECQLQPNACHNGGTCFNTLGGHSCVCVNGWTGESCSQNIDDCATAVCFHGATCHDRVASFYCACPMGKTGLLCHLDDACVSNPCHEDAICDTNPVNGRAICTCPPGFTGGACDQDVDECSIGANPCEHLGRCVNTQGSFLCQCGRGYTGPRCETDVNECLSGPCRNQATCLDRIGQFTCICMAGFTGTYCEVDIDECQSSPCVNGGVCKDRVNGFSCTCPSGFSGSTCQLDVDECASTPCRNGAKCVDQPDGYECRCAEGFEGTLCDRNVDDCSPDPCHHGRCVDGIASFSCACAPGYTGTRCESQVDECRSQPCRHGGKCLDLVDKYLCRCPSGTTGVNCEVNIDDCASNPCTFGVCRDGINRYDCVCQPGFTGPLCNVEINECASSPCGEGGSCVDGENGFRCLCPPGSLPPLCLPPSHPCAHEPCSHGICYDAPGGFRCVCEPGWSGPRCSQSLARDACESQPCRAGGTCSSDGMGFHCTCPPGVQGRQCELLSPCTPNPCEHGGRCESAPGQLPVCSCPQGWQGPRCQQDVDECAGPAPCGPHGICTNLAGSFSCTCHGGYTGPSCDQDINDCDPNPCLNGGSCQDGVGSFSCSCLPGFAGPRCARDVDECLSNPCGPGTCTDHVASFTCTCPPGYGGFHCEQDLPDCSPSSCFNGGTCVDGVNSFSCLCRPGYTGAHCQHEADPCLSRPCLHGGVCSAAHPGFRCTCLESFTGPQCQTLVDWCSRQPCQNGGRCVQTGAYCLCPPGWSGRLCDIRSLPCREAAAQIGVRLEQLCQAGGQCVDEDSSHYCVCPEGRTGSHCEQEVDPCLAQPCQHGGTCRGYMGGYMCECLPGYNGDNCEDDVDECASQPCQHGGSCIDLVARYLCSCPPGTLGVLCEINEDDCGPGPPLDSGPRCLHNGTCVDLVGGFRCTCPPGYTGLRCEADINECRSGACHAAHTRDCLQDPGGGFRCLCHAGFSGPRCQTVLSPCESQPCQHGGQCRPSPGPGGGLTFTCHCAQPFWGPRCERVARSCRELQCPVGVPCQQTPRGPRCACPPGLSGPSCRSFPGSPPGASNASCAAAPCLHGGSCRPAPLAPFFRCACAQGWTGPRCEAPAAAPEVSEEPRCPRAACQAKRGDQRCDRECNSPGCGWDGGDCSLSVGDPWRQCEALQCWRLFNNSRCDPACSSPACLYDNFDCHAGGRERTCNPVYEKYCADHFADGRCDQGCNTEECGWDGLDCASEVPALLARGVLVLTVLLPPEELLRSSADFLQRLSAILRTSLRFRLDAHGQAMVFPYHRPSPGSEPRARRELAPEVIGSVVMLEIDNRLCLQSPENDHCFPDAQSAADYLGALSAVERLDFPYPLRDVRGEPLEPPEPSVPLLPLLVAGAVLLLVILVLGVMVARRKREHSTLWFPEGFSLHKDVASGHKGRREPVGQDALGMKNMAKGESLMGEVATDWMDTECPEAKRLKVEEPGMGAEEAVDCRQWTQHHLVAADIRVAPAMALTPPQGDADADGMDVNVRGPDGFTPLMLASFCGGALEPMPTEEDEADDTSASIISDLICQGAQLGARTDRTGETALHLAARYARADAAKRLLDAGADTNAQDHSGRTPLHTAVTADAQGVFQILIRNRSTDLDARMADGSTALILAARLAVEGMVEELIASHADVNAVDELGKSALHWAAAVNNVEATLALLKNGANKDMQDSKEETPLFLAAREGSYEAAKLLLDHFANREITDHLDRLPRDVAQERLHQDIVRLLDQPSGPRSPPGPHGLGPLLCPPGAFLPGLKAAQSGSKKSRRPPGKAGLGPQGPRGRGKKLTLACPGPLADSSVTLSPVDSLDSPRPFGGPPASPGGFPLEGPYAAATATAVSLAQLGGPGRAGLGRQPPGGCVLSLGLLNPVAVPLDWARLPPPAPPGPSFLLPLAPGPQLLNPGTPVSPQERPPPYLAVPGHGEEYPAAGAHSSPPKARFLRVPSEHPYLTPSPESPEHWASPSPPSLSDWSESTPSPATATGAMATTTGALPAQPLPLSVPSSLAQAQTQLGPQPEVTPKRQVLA

[20] = small-molecule microarray binders of probe aEGFR, primary screen, biochemical, biotinylated probe, 635/667 nm fluorescence (AID 1097); conditions: higher = more signal;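 further: probe is a biotinylated anti-EGFR antibody binding compounds printed on slides; score combines fluorescence near 667 nm and signal to noise of each spot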

Structure (SMILES) | composite z-score [1] | composite z-score [2] | composite z-score [3] | composite z-score [4] | composite z-score [5] | composite z-score [6] | composite z-score [7] | z-score [8] | composite z-score [9] | composite z-score [10] | composite z-score [11] | z-score [12] | z-score [13] | z-score [14] | composite z-score [15] | z-score [16] | composite z-score [17] | composite z-score [18] | composite z-score [19] | composite z-score [20]
C=CC[C@]1(C(=O)N2CCCCC2)N=C(c2ccc(OCCCO)cc2)O[C@H]1c1ccccc1CN=[N+]=[N-] | -0.25 | 0.516 | 0.238 | 0.546 | 1.42 | 1.17 | 1.24 | -1.08 (inactive) | 0.907 | -0.0699 | 1.54 | -1.66 (inactive) | -0.442 (inactive) | -0.837 (inactive) | 3.19 | 0.937 (inactive) | -0.013 | 0.562 | 1.08 | -0.0512
COC(=O)c1c(CC[C@@H](CO)NC(=O)N2CCC[C@H]2Cn2cc(C3(O)CCCCC3)nn2)oc(C(C)=O)c1C(=O)OC | -0.522 | 0.831 | -0.142 | 0.439 | 0.495 | 1.11 | 1.19 | -0.199 (inactive) | 0.0512 | -0.201 | 1.53 | 0.752 (inactive) | -0.154 (inactive) | -1.28 (inactive) | 3.4 | -0.889 (inactive) | -0.124 | 0.872 | 0.916 | -0.0097
O=C1NC(=O)C2C1C=CC(C(O)c1ccco1)N2Nc1ccc(Cl)cc1Cl (stereo not given) | 0.388 | -0.13 | -0.0375 | -0.0728 | 0.42 | 0.825 | 1.24 | 1.62 (inactive) | 0.549 | -0.126 | 0.232 | -25.2 (active) | -1.67 (inactive) | -0.647 (inactive) | 1.72 | -1.49 (inactive) | -0.103 | 0.223 | 0.417 | -0.0362
CC(C)=C1C(=O)C(c2ccccc2)=C2CN3C(=O)N(CCc4ccccc4)C(=O)[C@]3(Cc3ccc(C(F)(F)F)cc3)[C@H]21 | 1.11 | -0.192 | 0.0977 | -0.122 | 0.816 | 0.757 | 0.844 | 0.845 (inactive) | 0.693 | 0.281 | -0.555 | -0.117 (inactive) | 1.38 (inactive) | 0.812 (inactive) | 2.45 | -1.48 (inactive) | 0.01 | -1.08 | 0.245 | -0.139
CCCCCCCCCC(O)C1C=CC2C(=O)N(c3ccccc3)C(=O)C2N1Nc1cc(OC)c(OC)c(OC)c1 (stereo not given) | -0.0386 | -0.666 | 0.0166 | 0.23 | 0.45 | 0.856 | 0.487 | 0.393 (inactive) | 0.199 | -0.13 | 0.619 | 1.13 (inactive) | 0.441 (inactive) | -0.236 (inactive) | 2.23 | -3.91 (inactive) | -0.163 | -0.344 | 0.631 | -0.0978
C[N+](C)(C)CCCC[C@@H]1NC(=O)[C@@H]2C[C@H](C(=O)NCCCCCCN)[C@H](c3cccc(OCCO)c3)N2C1=O | 2.69 | 2.09 | 0.239 | 0.494 | 0.731 | 2.31 | 1.38 | -0.155 (inactive) | 2.1 | 1.05 | 1.45 | -0.344 (inactive) | -4.23 (inactive) | -0.244 (inactive) | 2.44 | 0.0037 (inactive) | 1.26 | 0.47 | 0.748 | 0.617
O=C1C2C=CC(C(O)c3cccc(O)c3)N(Nc3ccc([N+](=O)[O-])cc3)C2C(=O)N1c1ccccc1 (stereo not given) | -0.171 | 0.325 | -0.0133 | 0.765 | 0.719 | 0.0076 | 0.63 | 0.125 (inactive) | 0.441 | -0.136 | 0.622 | 0.706 (inactive) | 0.667 (inactive) | 1.3 (inactive) | 1.87 | 0.404 (inactive) | -0.021 | 0.196 | 0.715 | -0.0041
CS(=O)(=O)CCOC(=O)C1=CC(CCCO)=CC(c2ccc(CN3CCCC3)cc2)N(Cc2sc3ccccc3c2Cl)C=C1C(=O)OCCS(C)(=O)=O (stereo not given) | 0.0681 | 2.14 | 0.198 | 1.3 | 1.62 | 2.16 | 1.22 | 0.168 (inactive) | 0.888 | 0.0053 | 1.54 | -0.381 (inactive) | -5.83 (inactive) | -1.41 (inactive) | 2.06 | -0.853 (inactive) | 0.27 | 0.563 | 1.04 | 0.447
C=C(/C(=C/C[C@H](OC(C)=O)c1ccc(CO)o1)c1cnc2ccccc2c1)C(C)C | -0.519 | 1.01 | 0.0122 | 1.01 | 1.5 | 1.68 | 1.04 | 0.938 (inactive) | 0.846 | -0.0296 | 1.54 | -0.816 (inactive) | -1.13 (inactive) | 0.171 (inactive) | 2.64 | 0.243 (inactive) | -0.044 | 1.6 | 1.02 | -0.0172
O=C1O[C@@H](c2ccccc2)[C@@H](c2ccccc2)N2[C@@H](c3ccc(O)cc3)[C@]3(C(=O)Nc4ccc(C#CCCO)cc43)[C@@H](C(=O)N3CCN(c4ncccn4)CC3)[C@H]12 | -1.14 | -0.307 | -0.265 | 0.204 | 0.973 | 0.564 | 1.35 | -1.55 (inactive) | -0.925 | -1.27 | 1.54 | 2.72 (inactive) | 2 (inactive) | 6.45 (inactive) | 1.04 | 2.07 (inactive) | -0.698 | 1.74 | 1.09 | -0.257
